According to PubChem BioAssay AID651703 (Broad Institute, 2012):
Out of some 1,200 compounds screened, about 970 (81%) were called active. The rule behind the calls is not given here. So high a share suggests a set chosen from earlier hits. Not all results are given here. Results with a measured potency or affinity are listed apart.

The compounds below were run against Transforming acidic coiled-coil-containing protein 3 (Homo sapiens) (UniProt Q9Y6A5) (assay: ARNT/TACC3 interaction disruptors, potency, confirmation, biochemical, AlphaScreen, cherry-picked samples (AID 651703;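 note: TACC3 partner is the GST-tagged E629A mutant dimer; hits lower the signal meaning they disrupt ARNT binding to TACC3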)). Settings: AlphaScreen His-ARNT PAS-B / GST-TACC3 binding, luminescence; series mostly up to 68 µM; activity change, negative = inhibition: at the top concentration.

Activity change, negative = inhibition, inactive:
Clc1ccc(SCc2cc(N3CCOCC3)nc(-c3ccccn3)n2)cc1 -30.7%
CCOc1cc(/C=N/Nc2ncc(C)c(=O)[nH]2)ccc1O -8.82%
O=C1C2CCCCN2C(=O)N1CCCCN1CCN(c2cccc(Br)c2)CC1 (stereo unspecified) -21.4%
O=C(CCC(=O)c1cccs1)OCc1nnc(-c2ccccc2)o1 10.7%
CCc1c(C)nc(Nc2nc(C)c3ccc(OC)cc3n2)[nH]c1=O -7.31%
CCN(C(=O)CSc1nccn1C)c1cccc2ccccc12 -6.72%
COc1cc2c(cc1OC)C(Cc1ccccc1[N+](=O)[O-])=NCC2 -20.7%
O=C(Nc1nnc(-c2ccccc2)s1)c1cc(-c2ccccc2)on1 -1.62%
CCSc1nnc(NC(=O)C2CCCCC2C(=O)O)s1 (stereo unspecified) 1.56%
CC(C)NC(=O)Nc1cccc2c1O[C@H](CN(C)C(=O)Nc1ccc(C(F)(F)F)cc1)[C@@H](C)CN([C@@H](C)CO)C2=O -0.802%
C[C@H]1CN([C@@H](C)CO)C(=O)Cc2cc(NC(=O)Nc3cccc4ccccc34)ccc2O[C@H]1CN(C)CC1CCCCC1 -36.3%
C[C@H](CO)N1C[C@H](C)[C@@H](CN(C)C(=O)Nc2ccc3c(c2)OCO3)Oc2ccc(NC(=O)CCN3CCOCC3)cc2CC1=O -7.87%
C[C@@H]1CN([C@@H](C)CO)C(=O)c2cc(NC(=O)C3CC3)ccc2O[C@H]1CN(C)C(=O)Nc1ccc(F)cc1 -7.79%
C[C@@H]1CN([C@H](C)CO)C(=O)Cc2cc(NC(=O)Nc3cccc4ccccc34)ccc2O[C@@H]1CN(C)Cc1ccc(C(=O)O)cc1 -6.54%
COCCCN=Cc1c(-c2ccccc2)[nH]n(-c2nc3ccccc3s2)c1=O -37.7%
COc1ccc(-c2[nH]ncc2/C=N\NC(=O)c2cccs2)cc1OC -14%
C#CCOc1ccc(OC)cc1C(c1c(C)[nH][nH]c1=O)c1c(C)[nH][nH]c1=O -1.5%
CCOc1ccc(Cl)cc1C(c1c(C)[nH][nH]c1=O)c1c(C)[nH][nH]c1=O -2.73%
CCCN(C)C[C@@H]1Oc2ncc(C#CCC(C)C)cc2C(=O)N([C@@H](C)CO)C[C@H]1C -18.2%
O=C(O)c1ccccc1-c1ccccc1C(=O)Nc1ccc2c(c1)[nH]c(=O)c1ccccc12 0.471%
O=C(Nc1nc2ccccc2s1)c1cc(-c2ccccc2)on1 -1.55%
Cc1onc(-c2c(Cl)cccc2Cl)c1C(=O)Nc1ccc(N2CCOCC2)cc1 -17.6%
Cc1ccc(C(=O)Oc2ccc(/C=C3\C(=N)N4N=C(N5CCOCC5)SC4=NC3=O)cc2)cc1 -26.6%
O=C1CCN(Cc2ccccc2)C=C1c1ccc(C(F)(F)F)cc1 -27.7%
Cc1cccc(Oc2nc(-c3ccccn3)nc3ccccc23)c1 -28.3%
Nc1cc2cccnc2cc1Cl -23.6%
O=C(C[C@H]1C=C[C@@H](NC(=O)Nc2ccc3c(c2)OCO3)[C@H](CO)O1)NCc1ccc(Cl)cc1 2.06%
N#CC1=C(N)Oc2n[nH]c(-c3ccccn3)c2C1c1c(F)cccc1Cl (stereo unspecified) -16.6%
CCN(CC)C(=O)[C@H]1C[C@H](CC(=O)NCc2ccc(OC)c(OC)c2)C(=O)N2CCc3c([nH]c4ccc(Cl)cc34)[C@]12C -12.8%
CN1CCN(S(=O)(=O)c2cccc(C(=O)Nc3sccc3C(N)=O)c2)CC1 -33.7%
O=C(NCC1CCCCC1)c1cc(-c2ccccc2)on1 3.5%
COC(=O)c1sc(N)c(C(=O)OC)c1Cn1ncc(Cl)c(Cl)c1=O -12.5%
Cc1ccccc1CNC(=O)c1cc(-c2ccccc2)on1 0.875%
CC1=NN(c2ccccc2C)C(=O)C1 -6.86%
COc1cc(NC(=O)C(=O)Nc2ccc3nc4n(c(=O)c3c2)CCCCC4)cc(OC)c1OC -6.07%
O=C(C[C@H]1C[C@H]2c3cc(NC(=O)NC4CCCCC4)ccc3O[C@H]2[C@H](CO)O1)NCc1ccccc1 -2.39%
CN(C)c1ccc2c(c1)[C@@H]1C[C@@H](CC(=O)N3CCOCC3)O[C@@H](CO)[C@@H]1O2 -30.3%
Clc1nssc1=Nc1nncs1 -30.4%
COCCNC(=O)C[C@@H]1C[C@H]2c3cc(NC(=O)C4CCOCC4)ccc3O[C@H]2[C@H](CO)O1 -3.55%
COc1ccccc1OCc1nc(C#N)c(NCCCn2ccnc2)o1 -42.8%
Cc1c(CCC(=O)O)c(=O)oc2c(C)c3occ(-c4ccc(Cl)cc4)c3cc12 -0.452%
Cc1c(CC(=O)NCCCCCC(=O)O)c(=O)oc2cc3occ(-c4ccccc4)c3cc12 -18.5%
Cc1coc2c(C)c3oc(=O)c(CCC(=O)N[C@@H](C)C(=O)N[C@@H](Cc4ccccc4)C(=O)O)c(C)c3cc12 -4.24%
COc1ccc(N(C(C)=O)c2nc3ccccc3[nH]2)cc1 -17.3%
Cc1cc(C)n(S(=O)(=O)c2ccc(Cl)cc2)n1 -2.54%
O=C(CCc1ccccc1)Nc1nnc(-c2ccccn2)o1 -16.8%
CC(=O)Nc1ccc2nc3ccccc3nc2c1 -24.7%
Cc1ccc(NC(=O)c2cc(-c3ccccc3)on2)cn1 1.4%
Cc1ccc(C2CCN(C(=S)Nc3cccc(C)c3)C2)cc1 (stereo unspecified) -38.6%
CCCNC(=O)Nc1ccc2c(c1)OC[C@H](C)N(C(=O)c1ccccc1F)C[C@@H](C)[C@@H](OC)CN(C)C2=O -3.86%
CO[C@@H]1CN(C)C(=O)c2cc(NC(=O)c3ccccc3)ccc2OC[C@@H](C)N(C(=O)C2CC2)C[C@H]1C -6.51%
CO[C@H]1CN(C)C(=O)c2cc(NC(=O)NC3CCCCC3)ccc2OC[C@H](C)N(CC2CC2)C[C@@H]1C -2.5%
Cc1cccc(NC(=O)c2cc(-c3ccccc3)on2)n1 1.16%
O=C(Nc1ccc2ccccc2n1)c1cc(-c2ccccc2)on1 1.79%
CN1/C(=N\O)c2cccc3cccc1c23 -39%
O=C(C[C@@H]1C[C@@H]2c3cc(NC(=O)C4CCOCC4)ccc3O[C@@H]2[C@H](CO)O1)NCc1cccnc1 1.31%
CC(C)NC(=O)N1[C@H](CO)[C@@H]2c3ccccc3NC[C@@H]21 -3.84%
O=C(Nc1ncc(-c2ccccc2)o1)c1cc(-c2ccccc2)on1 -0.929%
COC(=O)C[C@@H]1C[C@H]2c3cc(N(C)C)ccc3O[C@H]2[C@@H](CO)O1 -8.65%
COc1ccc(OC)c(NC(=O)COC(=O)Cn2nnc(-c3ccccc3)n2)c1 2.95%
COC(=O)c1[nH]c2cc(OC)c(OC)cc2c1NC(=O)Oc1ccccc1 -10.6%
C[C@H](CO)N1C[C@H](C)[C@H](CN(C)C(=O)Nc2cccc3ccccc23)OCCCC[C@H](C)Oc2ccc(NC(=O)CCCN(C)C)cc2C1=O -30.4%
CC(C)NC(=O)Nc1ccc2c(c1)C(=O)N([C@H](C)CO)C[C@@H](C)[C@@H](CN(C)C(=O)Nc1ccccc1)OCCCC[C@@H](C)O2 -4.52%
C[C@@H]1CN([C@@H](C)CO)C(=O)c2cc(NC(=O)C3CCCCC3)ccc2O[C@@H](C)CCCCO[C@@H]1CN(C)C(=O)NC1CCCCC1 -4.9%
C[C@@H]1CN([C@@H](C)CO)C(=O)c2cc(NC(=O)CCCN(C)C)ccc2O[C@@H](C)CCCCO[C@H]1CN(C)C(=O)Nc1cccc2ccccc12 -23.8%
CC(C)NC(=O)N(C)C[C@H]1OCCCC[C@H](C)Oc2ccc(NC(=O)Cc3ccccc3)cc2C(=O)N([C@H](C)CO)C[C@H]1C -6.01%
CC(C)NC(=O)Nc1ccc2c(c1)C(=O)N([C@@H](C)CO)C[C@H](C)[C@@H](CN(C)C)OCCCC[C@H](C)O2 -2.36%
O=C(c1cc(-c2ccccc2)on1)N1CCC(N2CCCC2)CC1 1.23%
O=C(Nc1nc(-c2ccccc2)cs1)c1cc(-c2ccccc2)on1 -1.03%
COc1ccc(-c2cnc3c(c2)C(=O)N([C@@H](C)CO)C[C@H](C)[C@@H](CN(C)Cc2cccnc2)O3)cc1 -9.39%
C[C@@H]1CN([C@H](C)CO)C(=O)c2cccc(NC(=O)c3ccncc3)c2O[C@@H]1CN(C)Cc1ccc(-c2ccccc2)cc1 -1.91%
COc1ccc(S(=O)(=O)Nc2ccc3c(c2)C(=O)N([C@H](C)CO)C[C@H](C)[C@H](CN(C)S(=O)(=O)c2ccc(C)cc2)O3)cc1 -23.5%
CNC[C@@H]1Oc2c(NS(=O)(=O)c3cccs3)cccc2C(=O)N([C@@H](C)CO)C[C@H]1C 5.28%
C[C@@H]1CN([C@H](C)CO)C(=O)c2cc(NS(C)(=O)=O)ccc2O[C@@H]1CN(C)S(=O)(=O)c1ccc(F)cc1 -13.1%
O=C(CN1CCCCCC1)Nc1ccccc1[N+](=O)[O-] -10.1%
Cc1nnc(NC(=O)CSc2nnc(CNC(=O)c3ccc(S(=O)(=O)N(C)C)cc3)o2)s1 -6.23%
CCN(CC(=O)NCc1cccs1)CC(=O)Nc1cccc(S(N)(=O)=O)c1 -1.45%
Cc1c(CC(=O)NCC(=O)NCC(=O)O)c(=O)oc2cc3oc4c(c3cc12)CCCC4 -4.49%
Cc1cc(F)ccc1NS(=O)(=O)c1cccc2nsnc12 -13.9%
CC(=O)NC1=NC(=O)/C(=C/c2cn(C(C)=O)nc2-c2ccccc2)S1 -19.3%
Cc1ccc(-c2nc(C)sc2CC(=O)NCc2ccco2)cc1 -20.4%
Cc1cc(=O)n(-c2ccc(O)cc2)[nH]1 -19.3%
O=C(NCC1CCCO1)c1onc(CSc2ccc(F)cc2)c1C(=O)O (stereo unspecified) -5.09%
Cc1cc(C)c(S(=O)(=O)N2CCCC2=O)c(C)c1N(C)S(C)(=O)=O -0.139%
O=C(C[C@H]1C=C[C@@H](NC(=O)C2CC2)[C@@H](CO)O1)Nc1nccs1 -5.2%
Cc1[nH]n2c(=O)c3c(nc2c1-c1ccccc1)CCC3 -7.76%
COc1cc(/C=C2\S/C(=N/S(=O)(=O)c3ccccc3)NC2=O)c([N+](=O)[O-])cc1OC -27.1%
COc1ccc(Cc2nnc(N/N=C(\C)c3ccccc3)[nH]c2=O)cc1OC -20.3%
O=C(CSc1nnc(-c2ccccn2)o1)Nc1ccccc1C(F)(F)F -35.2%
CN1CCN(C(=O)c2cc(-c3ccccc3)on2)CC1 1.98%
O=C(c1cc(-c2ccccc2)on1)N1CCc2cccnc21 -6.9%
